Reference: PubChem BioAssay (NCATS)
Records with an inconclusive call do not appear. Calls of active or inactive are those of the source. Calls follow the shape of the dose curve; as a rule, active = well fitted inhibition curve with a large enough effect; inconclusive = small, poorly fitted or top-dose-only effect, or effect the other way; inactive = flat fitted curve, though single readings scatter.

biological target: ATP-dependent 6-phosphofructokinase (Trypanosoma brucei brucei) (UniProt O15648); assay: qHTS Validation Assay to Find Inhibitors of T. brucei phosphofructokinase (AID 485368); conditions: T. brucei PFK enzyme assay, qHTS 7-point titration; series mostly up to 57.5 µM; activity change, negative = inhibition: at the top concentration
Sequence (O15648 whole entry, looked up): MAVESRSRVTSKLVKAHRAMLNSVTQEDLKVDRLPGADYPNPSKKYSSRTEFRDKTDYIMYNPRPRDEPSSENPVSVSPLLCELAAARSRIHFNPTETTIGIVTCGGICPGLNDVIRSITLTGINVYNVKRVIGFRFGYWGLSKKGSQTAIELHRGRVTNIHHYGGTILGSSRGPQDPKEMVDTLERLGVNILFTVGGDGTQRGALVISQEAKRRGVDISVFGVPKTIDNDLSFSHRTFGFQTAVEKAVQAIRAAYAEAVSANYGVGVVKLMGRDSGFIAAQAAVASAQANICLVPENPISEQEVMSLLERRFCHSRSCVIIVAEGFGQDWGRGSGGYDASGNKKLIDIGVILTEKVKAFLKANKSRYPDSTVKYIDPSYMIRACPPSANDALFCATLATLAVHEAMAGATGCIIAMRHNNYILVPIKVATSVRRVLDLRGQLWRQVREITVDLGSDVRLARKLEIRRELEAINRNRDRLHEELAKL
Description: NIH Molecular Libraries Probe Production Network [MLPCN]
NIH Chemical Genomics Center [NCGC]
PI Name: Malcolm Walkinshaw, University of Edinburgh
Various species of the protozoan family Trypanosomatidae are responsible for a range of serious human diseases in tropical and subtropical areas of the world. […] Many of the disorders caused by trypanosomatids are fatal if left untreated, but most currently used drugs are inefficient and toxic.
Oxidative metabolism involving the mitochondrial tricarboxylic acid cycle and oxidative phosphorylation are repressed in these parasites, and recent RNA interference (RNAi) experiments have shown that even partial depletion of certain individual glycolytic enzymes can lead to the death of cultured parasites. One such glycolytic enzyme, phosphofructokinase (PFK), catalyzes the formation of fructose-1,6-bisphosphate (F1,6BP) and ADP from fructose-6-phosphate (F6P) and ATP, and in many metabolic circumstances makes an important contribution to the control of flux through the glycolytic pathway. As a specific glycolytic target, PFK is particularly attractive as it catalyzes the first irreversible step in glycolysis, and structural and kinetic studies have shown very substantial and essential differences from corresponding host enzymes, allowing for the discovery of parasite-selective inhibitors.
The goal of this screen is to find small-molecule inhibitors of T. brucei PFK using a biochemical assay that measures PFK activity as a function of ADP production. A luminescence-based assay for T. brucei PFK activity has been developed which uses luciferase to detect production of ADP. Traditional luciferase-based nucleotide detection reagents rely on ATP production as a direct substrate for the luciferase reaction; however, PFK catalyzes the transfer of a phosphate from ATP to F6P, resulting in the net depletion of ATP. To directly measure the ADP product of the PFK reaction, we used the ADP-Glo detection kit (Promega), which utilizes two separate reactions to 1) deplete all remaining uncatalyzed ATP and 2) convert all remaining ADP to ATP, which is then detected through a traditional luciferase-coupled reaction. Compounds were screened as a concentration-titration series that ranged from 57 uM to 0.7 nM.
NCGC Assay Protocol Summary:
Substrate buffer was dispensed into white, solid 1536-well plates at 3uL/well in 0.1M triethanolamine (TEA) buffer, pH 8.0, containing final concentrations of 5 mM MgCl2, 0.01% Tween20, 0.5 mM fructose-6-phosphate (F6P) and 0.1mM ATP. Then, 23 nL of compounds or DMSO were delivered to each well using a pin tool. One uL T. brucei PFK (0.1M TEA, 0.01% Tween20, 0.1% bovine serum albumin (BSA) and 1.25nM PFK, final concentrations) was then dispensed, and plates were incubated at room temperature for 45 min. The luminescent detection reagent, ADP-Glo (Promega), was then added in two steps: the first reagent, ADP-Glo (which converts remaining uncatalyzed ATP), was added at 2.5uL/well and incubated for ten minutes at room temperature, and the second component, Kinase Detection reagent (which converts ADP to ATP as a substrate for luciferase-based luminescence), was added immediately after at 5uL/well, followed by one final ten minute room temperature incubation. The plates were measured on a ViewLux plate reader for luminescent signal using a clear filter with a one second exposure. The %Activity was determined from the corrected luminescence values. As no specific T. brucei PFK inhibitors have been identified in the literature, 1x (1.25nM) and 0x PFK enzyme controls (untreated) were included to normalize %Activity of identified inhibitors; 0x enzyme values corresponded to 100%Activity (full inhibition), while 1x PFK enzyme values were used to normalize 0%Activity (no inhibition).
Concentration-response curves were fitted to the signals arising from the resulting luminescence. […]

Row | SMILES | outcome | activity change, negative = inhibition
1 | CC(N)=NCCCC[C@@H](N)C(=O)O | inactive | –
2 | CCCCOc1cc(CC2CNC(=O)N2)ccc1OC (stereo not given) | inactive | –
3 | CC(=O)C(C)=O | inactive | –
4 | C#CCn1c(=O)c2c(ncn2C)n(C)c1=O | inactive | –
5 | O=C(OCCN1CCOCC1)C1(c2ccccc2)CCCCC1 | inactive | –
6 | C=C(C)C1CC=C(C(=O)O)CC1 (stereo not given) | inactive | –
7 | CCCCC[C@H](CC(=O)NO)C(=O)N[C@H](C(=O)N1CCC[C@H]1CO)C(C)C | – | 2.34% (inactive)
8 | OC[C@H]1O[C@@H](n2cnc3cncnc32)[C@H](O)[C@@H]1O | inactive | –
9 | O=c1[nH]c(=S)[nH]c(-c2ccccc2)c1Cc1c(O)ccc2ccccc12 | inactive | –
10 | Cc1cccc(C)c1OCC(N)C(C)C (stereo not given) | inactive | –
11 | CC(/C=C/c1cccc(Oc2ccc(F)cc2)c1)N(O)C(N)=O (stereo not given) | inactive | –
12 | CCCN(CCc1ccccc1)C1CCc2c(O)cccc2C1 (stereo not given) | inactive | –
13 | CN(C)S(=O)(=O)c1ccc2c(c1)/C(=C/c1cc3c([nH]1)CCCC3)C(=O)N2 | inactive | –
14 | C=CCNc1ncnc2ccc(Br)cc12 | inactive | –
15 | CC(C)[C@@H]1CC[C@@H](C)C[C@@H]1P(=O)(c1ccccc1)c1ccccc1 | inactive | –
16 | COc1cc2c(CCNC(C)=O)c[nH]c2cc1O | inactive | –
17 | O=C(O)/C=C/c1cnc[nH]1 | inactive | –
18 | C#CC(N)CCC(=O)O (stereo not given) | inactive | –
19 | c1ccc(CN2CCC3(CCCc4ccccc43)CC2)cc1 | – | 10.4% (inactive)
20 | CCCCCCN(CCCCCC)C(=O)Cc1c(-c2ccc(F)cc2)[nH]c2ccccc12 | inactive | –

Row | SMILES | outcome | activity change, negative = inhibition
21 | O=c1[nH]c2ccccc2c2ccccc12 | inactive | –
22 | O=S(=O)(c1cccc2c(Cl)cccc12)N1CCCNCC1 | inactive | –
23 | Cn1c(=O)c2c(nc(/C=C/c3cccc(Cl)c3)n2C)n(C)c1=O | – | -2.36% (inactive)
24 | NC1(C(=O)O)CCCCC1 | inactive | –
25 | NCCCCN=C(N)N | inactive | –
26 | CC(C)NC[C@H](O)COc1cccc2ccccc12 | – | 25.6% (inactive)
27 | CC(C)(C)c1cc(/C=C(\C#N)C(N)=S)cc(C(C)(C)C)c1O | inactive | –
28 | COC(=O)C1=C(C)NC(C)=C([N+](=O)[O-])C1c1ccccc1C(F)(F)F (stereo not given) | inactive | –
29 | O=[N+]([O-])c1cccc2cn[nH]c12 | inactive | –
30 | N[C@H]1CONC1=O | inactive | –
31 | Cn1c(=O)c2[nH]c(-c3ccc(S(=O)(=O)O)cc3)nc2n(C)c1=O | inactive | –
32 | CCCCCCCCCCCCCCSCC(=O)O | inactive | –
33 | COC(=O)[C@H](NC(=O)c1cc(-c2ccccc2)nc2ccccc12)c1ccccc1 | inactive | –
34 | CC(=O)SC1CC2=CC(=O)CC[C@]2(C)C2CC[C@@]3(C)C(CC[C@@]34CCC(=O)O4)C12 (stereo not given in full) | inactive | –
35 | NC/C=C\C(=O)O | inactive | –
36 | c1ccc2c(c1)CC(N1CCN(c3cccc4c3OCCO4)CC1)C2 | inactive | –
37 | CN1CC(O)C(O)C(O)C1CO (stereo not given) | inactive | –
38 | COc1cc(C(O)CO)ccc1O (stereo not given) | inactive | –
39 | CC(=O)N[C@@H](Cc1c[nH]c2ccccc12)C(=O)OCc1cc(C(F)(F)F)cc(C(F)(F)F)c1 | inactive | –
40 | N[C@H](C(=O)O)[C@H](Cc1ccccc1)C(=O)O | inactive | –
